Consider 48 compounds from PubChem BioAssay AID686971 (National Center for Advancing Translational Sciences (NCATS), 2013).

The whole screen tested about 360,000 compounds, of which about 7,500 (2.1%) were called active. Roughly 8% stayed inconclusive and do not appear here. The entries come from a sample that favours actives as a whole. Values without a mark were called inactive. The call rests on the fitted dose curve; in most records, active means well fitted cell-killing curve with a large enough effect; inconclusive means small, poorly fitted or top-dose-only effect, or effect the other way, or another doubt; inactive means no such curve, though single readings can be large or run the other way.
Potency means the concentration at half of the fitted maximal effect.

This assay in a line: qHTS for induction of synthetic lethality in tumor cells producing 2HG: qHTS for the HT-1080-IDH1KD cell line. Particulars: HT-1080 IDH1 knockdown viability, ATP luminescence, 48 h; series mostly up to 46.1 µM; activity, negative = toxicity: at the top concentration. The text has this: Unbiased genomic sequencing for 22 glioma genomes found recurrent mutation of IDH1 on chromosome 2q33, a gene encoding the cytosolic isoform of IIDH1 associated with the tri-carboxylic acid cycle (TCA) that catalyzes the oxidative decarboxylation of isocitrate, yielding alpha-ketoglutarate and CO2 via NADP+ to NADPH conversion. Subsequent studies confirmed the recurrent IDH mutations in up to 70% of secondary gliomas and in 10% of AML cases. In addition, the somatic mutation of cancer-associated IDH1 is a point mutation resulting in various amino-acid substituents at Arginine132 (IDH1 R132), a key residue found in the enzyme's active site that when mutated, results in the loss-of-function in metabolizing isocitrate but confers a gain-of-function to produce the oncometabolite 2-hydroxyglutarate (2HG). This in effect defines IDH1 as an oncogene and provides an extraordinary opportunity to discover chemical probes against mutant IDH1 that may translate into much needed new therapies for glioma and AML patients.
This assay aims to perform a synthetic-lethal screen for chemical probes specific for 2HG-producing tumor cells using matched paired cell lines (1) HT-1080-NT fibrosarcoma cell line that overproduces 2HG and (2) HT-1080-IDH1KD cell line which has IDH1 expression knocked-down. Desirable compounds are toxic to the NT fibrosarcoma cell line but not to the IDH1KD cell line. The data in this AID corresponds to the results of the qHTS against the HT-1080 IDH1KD cell line.
[1] Dang L, Jin S, Su SM. IDH mutations in glioma and acute myeloid leukemia. Trends of Mol Med. 2010; 16(9): 387-97.
[2] Dang L et al. Cancer-associated IDH1 mutations produce 2-hydroxyglutarate. Nature. 2010; 465(7300):966.
Molecular Libraries Probe Production Centers Network [MLPCN]
NIH Chemical Genomics Center [NCGC]
Assay Submitter (PI): Lenny Dang Ph.D., Agios Pharmaceuticals
Suspensions of trypsinized HT-1080-IDH1KD cells were dispensed into white, tissue culture-treated, solid 1536-well plates at 5uL/well (750 cells/well final concentration) in RPMI medium supplemented with 5% FBS. Plates were incubated at 37 degrees C for 2 hours, after which 23 nL of compounds or DMSO were delivered to each well using a pin tool. Plates were then incubated at 37 degrees C for an additional 48 hours. CellTiter-Glo viability reagent (Promega) was dispensed into wells (2.5uL/well) and incubated at room temperature for 10 minutes. The plates were measured on a PerkinElmer ViewLux plate reader for luminescent signal (clear filter, 1 sec exp.). DMSO-treated control wells and media-only (no cells) control wells were used to normalize %Activity of identified toxic compounds; DMSO-treated wells corresponded to 0%Activity (100% viability), while media-only controls were used to normalize 100%Activity (0% viability). To minimize variability between cell lines, both HT-1080-NT and HT-1080-IDH1KD lines were dispensed and treated with identical compound series in single batches.
Concentration-response curves were fitted to the signals arising from the resulting luminescence. The concentration-effect curves were then classified based on curve quality (r2), response magnitude and degree of measured activity, and compounds were subsequently categorized based on their curve class.
A general note: qHTS replaces the single test concentration by a dilution series.
`CCCC(=O)N1CCC1(C)C(=O)Nc1ccc(-n2cncn2)cc1` (stereo not drawn): the “activity, negative = toxicity” value is 0.229%. Take `CC1(C(=O)NS(=O)(=O)c2ccccc2)CCN1C(=O)C/C=C/c1ccccc1` (stereo not drawn): the “activity, negative = toxicity” value is 24%.

For the compound `CC(=O)Nc1c(-c2ccc(C)cc2)nc2ccc(Cl)cn12`, the “activity, negative = toxicity” value was 10.7%. For `CCCc1cc(=O)[nH]c(SCC(=O)c2cc(C)n(CCC)c2C)n1`, the activity, negative = toxicity is 2.35% [at 9.24 µM].

For `Cc1ccc(S(=O)(=O)N2CCC(=O)N([C@H](COCc3ccccc3)C(C)C)CC2)cc1`, the “activity, negative = toxicity” value was -0.0342%.

On to `NCCCCC(C(=O)O)N(C(=O)OCc1ccccc1)C(=O)OCc1ccccc1` (stereo not drawn), for which the “activity, negative = toxicity” value was 27.1%.

`CCc1nc2c(OCc3ccc(Cl)cc3Cl)cccn2c1N(C)C(=O)C(C)C`: the Potency is 16.4 µM (active).

In the case of `O=Nc1c(O)cc(O)c2ccccc12`, the “activity, negative = toxicity” value was 4.65%. Still for that read-out and setting: as for `COc1ccccc1CNC(=O)c1cc(-c2cc(F)ccc2OC)n[nH]1`, the figure is -19.4%; as for `CCCCc1ccc(S(=O)(=O)NC(=O)C2(C)CCN2C(=O)c2c(C)noc2C)cc1` (stereo not drawn), 15.3%.

Regarding `Cc1ccc(CN2CCC(n3nccc3NC(=O)CCCc3ccccc3)CC2)o1`, the “activity, negative = toxicity” value was -3.69%. Turning to `CC(=O)Nc1cc(-c2ccc(N3CCN(C)CC3)cc2)cn2c(-c3cccc(C(=O)N(C)C)c3)cnc12`, the “activity, negative = toxicity” value was 2.62%. With `Cc1cc(C)nc(Nc2n[nH]c(-c3ccccc3N)n2)n1`, the Potency was 32.6 µM (active). For the compound `COc1ccc(CNS(=O)(=O)c2cc(-c3cc(C)no3)ccc2C(C)C)cc1`, the Potency is 3.66 µM (active).

For the compound `CC(=O)Nc1ccc(C=Cc2ccc([N+](=O)[O-])cc2)cc1`, the “activity, negative = toxicity” value was 6.94%. As for `Cc1ccc(S(=O)(=O)N2CCOCC2)cc1NC(=O)c1ccncc1`, the “activity, negative = toxicity” value is -4.38%. On the same count and under the same terms, as for `CC(=O)Nc1ccc(C=CC(=O)c2ccc([N+](=O)[O-])cc2)cc1`, the figure is 6.51%; as for `Cc1cc2nc(-c3ccc(F)cc3)c(Cc3ccsc3)n2c(C)c1Br`, -23.9%. For the compound `COCCCNC(=O)c1cccc2c(-c3ccc(O)c(OC)c3)coc12`, the “activity, negative = toxicity” value is -17.3%. On to `CN(C)CCCn1c(=O)n(Cc2ccccc2)c(=O)c2c3c(sc21)CCCCC3`, for which the Potency is 25.9 µM (active). Consider `COc1ccc(CN2C(=O)C(CC(=O)NC3CCCCC3)CC(C(=O)N3CCOCC3)=C2C)cc1` (stereo not drawn), for which the “activity, negative = toxicity” value is -3.06%. The same measure, in the same setting: as for `Cc1occc1C(=O)NNC(=S)NCC(C)C`, the figure is 2.42%. Regarding `CC1=C(C)CC(C(=O)NNC(=O)c2ccccc2O)C(C(=O)O)C1` (stereo not drawn), the “activity, negative = toxicity” value is -13.2%. As to `Oc1c(C(c2ccccn2)N2CCOCC2)ccc2cccnc12` (stereo not drawn), the Potency was 0.251 µM (active). Take `Cc1cccc(CS(=O)(=O)c2ncc(Cl)c(C(=O)Nc3ccc(F)cc3)n2)c1`: the Potency was 16.4 µM (active). In the case of `N#C/C(=C(/O)COC(=O)COc1ccc(Cl)cc1)c1nc2ccccc2[nH]1`, the “activity, negative = toxicity” value was 25.4%. Regarding `COc1ccc(OC)c(Cc2cnc3nc(N)nc(N)c3c2C)c1`, the Potency is 0.0103 µM (active). For the compound `Cc1onc(-c2c(Cl)cccc2Cl)c1C(=O)NNC(=O)c1c(-c2c(Cl)cccc2Cl)noc1C`, the “activity, negative = toxicity” value is -11%.

Take `Cc1cccc(-c2cnc(C(O)c3ccc4ccccc4c3)[nH]2)c1` (stereo not drawn): the “activity, negative = toxicity” value is -20.1%. Still for that read-out and setting: with `COc1ccc(S(=O)(=O)NCCCc2ccccc2)cc1` the figure was 12.5%; with `COc1ccccc1NC(=O)C1CCCN1S(=O)(=O)c1ccc(Cl)cc1` (stereo not drawn), -1.61%. With `O=C(COc1ccc(S(=O)(=O)N2CCCC2)cc1[N+](=O)[O-])N1CCCCC1`, the “activity, negative = toxicity” value is 2.99%. Same read-out and setting: with `CC1(C)OC(=O)C2=C(C[C@@H](C3CCCC3)O[C@@H]2c2ccc(Cl)cc2)O1` the figure was 8.76%. Take `Cc1cc(C)nc(S/C=C/C(=O)c2ccccc2)n1`: the Potency is 3.66 µM (active).

With `O=C(CCC(=O)N/N=C/c1ccc(Br)o1)N/N=C/c1ccc(Br)o1`, the “activity, negative = toxicity” value was 7.46%. On the same count and under the same terms, with `NC(=O)NC(CC(=O)NNC(=O)c1ccccn1)c1ccc(Cl)cc1` (stereo not drawn) the figure was -25.6%. Regarding `CCOc1cc(NC(=O)c2ccccc2C(=O)O)c(OCC)cc1NC(=O)c1ccccc1F`, the “activity, negative = toxicity” value is 0.297%. In the case of `Cc1oc2c(c1C(=O)N1CCOCC1)C(=O)c1ccccc1C2=O`, the Potency is 9.2 µM (active). Turning to `COc1ccc(C2=NN(c3nc4ccccc4s3)C(=O)C2)cc1`, the “activity, negative = toxicity” value was -24.9%. As for `O=NN(CCCl)C(=O)NCCc1cccc[n+]1[O-]`, the “activity, negative = toxicity” value was 17.2%. The same measure, in the same setting: with `COC(=O)[C@]12CCCCC=C1N(Cc1ccco1)C(=O)[C@H](CC(=O)NCC1CCCCC1)C2` the figure was 5.64%; with `O=C(CCCn1c(=O)[nH]c2cc(Cl)ccc2c1=O)NCCN1CCN(c2ccccc2)CC1`, -1.58%; with `Cc1onc(-c2c(Cl)cccc2Cl)c1C(=O)c1c[nH]c(C(=O)NC2CC2)c1`, -15.5%. With `CC(C)(O)C1=C[N+](=O)CC=C1`, the “activity, negative = toxicity” value was 3.42%. On the same count and under the same terms, as for `O=C(COC(=O)CCc1c[nH]c2ccccc12)Nc1cccc(Cl)c1`, the figure is -0.919%; as for `CC1CCN(C(=O)CSc2nnc(-c3ccco3)n2N)CC1`, 9.04%. Consider `CC(OC(=O)c1cccnc1Cl)C(=O)NC1CCCCC1` (stereo not drawn), for which the “activity, negative = toxicity” value is -0.365%. Consider `Cc1ccc(C(=O)N2CCCc3ccccc32)c(Cl)c1`, for which the “activity, negative = toxicity” value is 0.883%.
